# Data: PubChem BioAssay AID1347076 (National Center for Advancing Translational Sciences (NCATS), 2019)
# The whole screen tested about 400,000 compounds, of which about 13,000 (3.2%) were called active. Inconclusive results (about 18%) are left out. This is one part of a sample in which actives are shown more often than they occur. Calls come from the whole dose curve; as a rule, active = well fitted cell-killing curve with a large enough effect; inconclusive = small, poorly fitted or top-dose-only effect, or effect the other way; inactive = flat fitted curve, though single readings scatter.
# Assay: qHTS assay for MDR1-selective chemotherapeutics: Primary screen using the drug-selected MDR subline cells KB-V1; note: nearly all actives have a fitted effect of over 60% in size
# Settings: KB-V1 MDR cells viability, CellTiter-Glo, 72 h; series mostly up to 46.1 µM; activity change, negative = cytotoxicity: at the top concentration
# Method in brief: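 Cytotoxicity via CellTiter-Glo luminescence after 72 h compound exposure at 37 degrees C. Cells: drug-selected KB-V1 line, DMEM phenol-red free plus 10% FBS. Compounds tested at multiple concentrations; normalized data fitted to concentration-effect curves.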
# % is set by controls: 0 for no effect and ±100 for the full control effect; potency is the fitted concentration of half-maximal effect.
SMILES,"activity change, negative = cytotoxicity",Potency
Cc1ccc(S(=O)(=O)N2CCOCC2)cc1NC(=O)c1ccncc1,-0.489% (inactive),
C(=C\c1ccccc1)/CSc1nnc(-c2cccnc2)n1Cc1ccco1,0% (inactive),
CC(=O)c1c(C)[nH]c(C(=O)COC(=O)c2cccs2)c1C,0% (inactive),
CCOc1cc(/C=N/O)ccc1OCc1ccccc1F,0.0138% (inactive),
CC(=O)c1ccc(OCC(=O)N(C)C2CCS(=O)(=O)C2)cc1 (stereo not drawn),7.87% (inactive),
Cc1ccc(S(=O)(=O)Cc2cc(-c3ccc(Cl)cc3)no2)cc1,-17.3% (inactive),
CN(C)S(=O)(=O)c1cccc(NC(=O)COC(=O)/C=C/c2cccs2)c1,15.2% (inactive),
C=CCn1c(SCC(=O)Nc2ccc(NC(C)=O)cc2)nc2sc(C)c(C)c2c1=O,-12.4% (inactive),
CN(C)C(CNC(=O)c1cc(Br)c(Br)s1)c1ccco1 (stereo not drawn),10.7% (inactive),
Cc1ccccc1-n1nnnc1SCCCC(=O)c1ccc(F)cc1,,6.51 µM (active)
CCOC(=O)N/N=C/c1cn(Cc2ccccc2Cl)c2ccccc12,,5.8 µM (active)
CCOc1ccccc1NC(=O)C1CCCN(C(=O)Nc2ccccc2)C1 (stereo not drawn),-19.8% (inactive),
O=[N+]([O-])c1cc(-c2nc(-c3ccccc3)no2)ccc1NCc1ccco1,17.7% (inactive),
CCCS(=O)(=O)c1c(Nc2ccccc2C)sc(C(=O)c2ccccc2)c1N,-18.5% (inactive),
Cc1cc(C)cc(NC(=O)CSc2ccccc2)c1,0% (inactive),
COc1cc2c3c(c1)/C(=C1/SC(=S)NC1=O)C(=O)N3C(C)(C)C=C2C,,9.2 µM (active)
CCc1ccc([C@@H]2CC(=O)[C@@H]3CN(S(=O)(=O)c4ccc(C)cc4)[C@H](c4ccc(Cl)cc4)C[C@@H]3N2S(=O)(=O)c2ccc(C)cc2)cc1,14.3% (inactive),
COc1ccccc1OCCCCCCN1CCN(C)CC1,20.9% (inactive),
CCCC1=Nc2cc(C(=O)NCc3ccco3)ccc2Sc2ccccc21,,4.11 µM (active)
Cc1nnc(SC(C)C(=O)c2c[nH]c3ccccc23)n1C1CC1 (stereo not drawn),12.2% (inactive),
CC1=NN(C(=O)c2ccc(Br)cc2)C(O)(c2ccccc2)C1 (stereo not drawn),9.29% (inactive),
Cc1cccc(NC(=O)N(Cc2cc3cc(C)cc(C)c3[nH]c2=O)CC2COCCO2)c1 (stereo not drawn),6.39% (inactive),
CS(=O)(=O)N(Cc1nc2sc3c(c2c(=O)[nH]1)CCCC3)C1CCCCC1,,16.4 µM (active)
CC(C)c1nc2ccc(C(=O)O)cc2[nH]1,-8.64% (inactive),
COc1ccc(NC(=O)C(c2ccncc2)n2c(=O)c(-c3cc4ccccc4[nH]3)nc3ccccc32)cc1 (stereo not drawn),-0.812% (inactive),
CCOC(=O)N1CCN(C(c2cccnc2)c2ccc3cccnc3c2O)CC1 (stereo not drawn),,16.4 µM (active)

SMILES,"activity change, negative = cytotoxicity",Potency
COc1cc(-c2nnc(NC(=O)CS(=O)(=O)c3ccc(Cl)cc3)o2)cc(OC)c1OC,-2.72% (inactive),
Cc1ccc(-c2nn3c(=O)cc(CN4CCN(S(=O)(=O)c5ccc(Cl)cc5)CC4)nc3s2)cc1,-6.24% (inactive),
COc1ccc(NC(=O)c2nc(-n3nc(C)cc3C)ccc2Cl)cc1Cl,-16.4% (inactive),
O=C(Nc1ccc2c(c1)[C@@H]1C[C@@H](CC(=O)N3CCCCC3)O[C@@H](CO)[C@@H]1O2)NC1CCCCC1,3.39% (inactive),
Cc1cccc(N2CCN(C(=O)c3cccc(S(=O)(=O)N4CCc5ccccc5C4)c3)CC2C)c1 (stereo not drawn),,2.59 µM (active)
C(=Nc1ccc(/C=C/c2ccnc3ccccc23)cc1)c1cc2c3c(c1)CCCN3CCC2,-3.26% (inactive),
COc1ccc(Cl)cc1NC(=O)COc1ccc2c(c1)OCO2,23.4% (inactive),
COc1ccc(-n2nnnc2-c2nc3ccccc3s2)cc1,-7.27% (inactive),
N=C1C(c2nc3ccccc3s2)=C(O)CN1NC(=O)c1ccc([N+](=O)[O-])cc1,,18.4 µM (active)
COc1cc(Br)cc2cc(S(=O)(=O)c3ccccc3)c(=O)oc12,20.1% (inactive),
CCCC(NCC(=O)Nc1ccccc1C(=O)NC1CC1)c1ccccc1 (stereo not drawn),0.208% (inactive),
COc1cc(OC)cc(C(=O)N[C@H](C(=O)OCC(=O)NC(C)c2ccccc2)C(C)C)c1 (stereo partly drawn),,23.1 µM (active)
O=C(NNC(=O)c1ccc(-c2ccccc2)cc1)Nc1ccccc1,-17% (inactive),
CCOc1cc(N2CCOCC2)c(OCC)cc1NC(=O)c1ccc(C)s1,2.44% (inactive),
CCOC(=O)c1ccc(NC(=O)C2CC(=O)N(c3ccc4c(c3)OCCO4)C2)cc1 (stereo not drawn),4.09% (inactive),
CC1CCN(c2ccc([N+](=O)[O-])c(SCCO)c2)CC1,-1.25% (inactive),
Cc1cc([N+](=O)[O-])ccc1NC1CCCC1,,16.4 µM (active)
CCOc1ccc(Nc2nc3c(S(=O)(=O)c4cccc(Cl)c4)nnn3c3ccsc23)cc1,1.29% (inactive),
Cc1cc2c(cc1C)NC(c1ccccn1)C1=C(CC(C)(C)CC1=O)N2 (stereo not drawn),-1.56% (inactive),
CC1CCCCN1C(=O)CCS(=O)(=O)Cc1ccccc1 (stereo not drawn),27.6% (inactive),
C=CCOC(=O)C1=C(C)NC(C)=C(C(=O)OCC=C)C1c1cccs1,,16.4 µM (active)
N#Cc1ccccc1-n1c(N)c(C(=O)N2CCCC2)sc1=S,,16.4 µM (active)
Cc1cccc(CC(=O)Nc2cccc(-c3cn4cccnc4n3)c2)c1,11.6% (inactive),
CCN(CC)S(=O)(=O)c1cccc(NC(=O)c2ccc(S(=O)(=O)N3CCCC3)cc2)c1,-0.979% (inactive),
Cc1ccc(NC(=O)c2oc3ccccc3c2C)c([N+](=O)[O-])c1,-19.5% (inactive),
CC(C)(C)C(=O)Nc1cccc(-c2ccc[nH]2)n1,,16.4 µM (active)

SMILES,"activity change, negative = cytotoxicity",Potency
CC(NC(=O)CC1SC(N)=NC1=O)c1ccccc1 (stereo not drawn),-19% (inactive),
CC1(C)Cc2ccccc2-c2c[nH]c(=O)n21,-2.99% (inactive),
CN(C)CCNC(=O)c1cccc(-c2cnc3c(NC=O)cc(-c4cccc(C(F)(F)F)c4)cn23)c1,,14.6 µM (active)
COc1ccc(C)cc1-n1nnnc1SCc1nc2ccccc2c(=O)[nH]1,,5.17 µM (active)
CN(C)c1ccc(/C=C/C=C/c2ccnc3ccccc23)cc1,,6.51 µM (active)
O=C1NC(=Nc2ccc(Cl)cc2)SC1Cc1cccc(Cl)c1Cl (stereo not drawn),-12.8% (inactive),
O=[N+]([O-])c1cc(C(F)(F)F)ccc1NN=C1CCCC1,28.7% (inactive),
O=S1(=O)CC(N2CCN(c3ccccn3)CC2)CN1Cc1ccc(F)cc1 (stereo not drawn),-24.7% (inactive),
COc1ccc(C(C)(C)C)cc1NC(=O)CN(C)C1=NS(=O)(=O)c2ccccc21,-22.1% (inactive),
CNS(=O)(=O)c1ccc2c(c1)[nH]c(=S)n2C,8.16% (inactive),
CN(C)c1ccc(/C=C/c2sc3ccccc3[n+]2C)cc1,13.9% (inactive),
CC1CCN(Cc2nc(-c3ccc(Cl)cc3)no2)CC1,0.287% (inactive),
CCOC(=O)C1=CCC2C(=O)N(Cc3ccccc3)C(=O)C12 (stereo not drawn),11.2% (inactive),
COc1ccc(NC(=O)CNC(=O)Cc2ccccc2)cc1OC,0% (inactive),
Cc1ccc(S(=O)(=O)NCCC(=O)NCc2ccc(Cl)cc2)cc1C,9.48% (inactive),
Cc1ccc(SCC(=O)Nc2ccc3c(c2)OCCO3)cc1,-14.8% (inactive),
CC(C)c1ccc(NC(=O)c2cc(S(=O)(=O)N3CCc4ccccc4C3)ccc2F)cc1,-14.2% (inactive),
C/C(COc1ccccc1)=N\NC(=O)c1nnn(-c2nonc2N)c1-c1ccc(C)cc1,17.6% (inactive),
CC(O)(c1cccc(F)c1)c1nc(-c2ccc3c(c2)OCO3)cs1 (stereo not drawn),3.39% (inactive),
CC1Cc2ccccc2N1C(=O)Cn1cnc2ccccc2c1=O (stereo not drawn),-2.59% (inactive),
CSc1ccc(S(=O)(=O)NC2CCCCC2)cc1,-15.7% (inactive),
CCn1cc(C(=O)NCCc2ccccc2)c(=O)c2cc(S(=O)(=O)N3CCCCCC3)ccc21,7.64% (inactive),
COc1cccc(NC(=O)N(C)C[C@@H]2Oc3ncc(Br)cc3C(=O)N([C@@H](C)CO)C[C@H]2C)c1,-16.2% (inactive),
CCc1c(C)nc(N2CCN(Cc3ccccc3)CC2)[nH]c1=O,-7.43% (inactive),
O=C(c1ccc(S(=O)(=O)N2CCCC2)cc1)N1CCN(c2ccccc2F)CC1,-7.58% (inactive),
O=C(OCC(=O)N1CCCCCC1)c1cccc(Cl)c1Cl,1.14% (inactive),

SMILES,"activity change, negative = cytotoxicity",Potency
COCCNC(=O)C1CCCN(Cc2ccccc2Cl)CC1 (stereo not drawn),6.18% (inactive),
Cc1cc([N+](=O)[O-])ccc1NS(=O)(=O)c1ccccc1,-13.9% (inactive),
COc1cc(CNCc2ccc3c(c2)OCO3)c([N+](=O)[O-])cc1OC,-21.1% (inactive),
COc1ccc(NC(=O)N(C)C[C@H]2Oc3ncc(C#C[C@@H](C)O)cc3C(=O)N([C@H](C)CO)C[C@H]2C)cc1,-2.19% (inactive),
Cc1cc(Br)cn2c(Cc3ccsc3)c(-c3ccc(C#N)cc3)nc12,2.33% (inactive),
COc1ccc(CCNC(=S)N2CCN(S(=O)(=O)c3ccc(Cl)cc3)CC2)cc1,4.6% (inactive),
O=C(/C=C\c1ccc2c(c1)OCO2)NC1(C(=O)Nc2ccc3c(c2)OCCO3)CCCCC1,0.694% (inactive),
COc1ccc(CNC(=O)Cc2ccc(-c3ccccc3)cc2)cc1OC,,7.31 µM (active)
COc1ccc(N2CCN(C(=O)C3CCN(C(=O)c4ccccc4Cl)CC3)CC2)cc1,-0.446% (inactive),
COc1cc(N=Cc2c(O)[nH]c3ccccc23)cc(OC)c1OC,,4.11 µM (active)
COC(=O)C[C@H]1C=C[C@@H](NS(=O)(=O)c2ccc(C)cc2)[C@@H](CO)O1,6.54% (inactive),
COc1ccc2[nH]c(=O)c(CN(Cc3nnnn3CCc3ccccc3)CC3CCCO3)cc2c1 (stereo not drawn),-18.1% (inactive),
CC(C)C[C@H]1CNC(=O)C(=O)N1C[C@@H]1CCCN1C[C@H](Cc1ccccc1)N1C[C@H](CC(C)C)N(CC2CCCCCC2)C(=O)C1=O,1.82% (inactive),
COc1ccccc1NC(=O)C1=C(C)Nc2nc3ccccc3n2C1c1cccs1 (stereo not drawn),,5.8 µM (active)
COc1cccc(CNC(=O)CN2C(=O)NC(Cc3ccccc3)(c3ccccc3)C2=O)c1 (stereo not drawn),-1.58% (inactive),
CCN(CC(=O)Nc1ccc(NC(C)=O)cc1)C(=O)C1CC(=O)N(c2ccc3c(c2)OCCO3)C1 (stereo not drawn),24.5% (inactive),
COc1ccc(Cn2c(=O)sc3ccccc32)cc1OC,,2.59 µM (active)
CCOC(=O)c1cnc(SCC(=O)NCc2ccco2)nc1N,-0.0889% (inactive),
COCCN(CCOC)S(=O)(=O)c1ccc(/C(O)=C(\C#N)c2nc3ccccc3[nH]2)cc1,-17.6% (inactive),
COc1cccc(OCC(=O)NCCS(=O)(=O)N2CCN(c3ccccc3)CC2)c1,-0.223% (inactive),
CCc1nnc(NC(=O)c2ccco2)s1,27.7% (inactive),
Cc1ccc(-c2nc3ccccc3[nH]2)cc1N,,10.3 µM (active)
CN1CCN(S(=O)(=O)c2cccc(C(=O)N3CCc4ccccc43)c2)CC1,-7.71% (inactive),
CCOc1ccc(NS(=O)(=O)c2ccc(C(=O)NCC3CCCO3)cc2)cc1 (stereo not drawn),-27.3% (inactive),
CCc1ccc(N(CC)C(=O)CCn2cnc3onc(-c4ccc(F)cc4)c3c2=O)cc1,6.69% (inactive),
